# Source: PubChem BioAssay
# Coupling enz: counter-screen for Giardia aldolase inhibitors: coupling enzyme system | 0.67% of 290,000 active | coupling enzyme system counterscreen, AmpLite Red fluorescence | activity change, negative = inhibition, % at 58.2 µM, hits read low; in the data active = activity change below about -30%
#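 Fluorescence at 525 nm excitation and 598 nm emission measured inhibition of the coupled detection system without aldolase. Compounds (at 57.5 uM final) were preincubated 10 min at room temperature with coupling enzyme reagent before a 20 min substrate/AmpLite Red step.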
# TrxR1 substrate: rat thioredoxin reductase 1 substrate activity. O89049. purified TrxR1 substrate turnover, NADPH consumption readout. Potency, µM (series often up to 114 µM), without a hit: at the top dose activity change, negative = substrate turnover. 0.01% of 390,000 active. AID 588456; also: potency is read from the fitted curve at half-maximal effect; nearly all actives have a fitted effect of over 50% in size
#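 Rat TrxR1, dispensed at 90 nM, was prereduced with 400 uM NADPH (final) for 5 min at ~22 deg C, then incubated with compound 15 min before 400 uM selenite. A first-read NADPH fluorescence drop versus no-compound background flagged substrates.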
# USP1-UAF1 inh: USP1/UAF1 (human) deubiquitinase inhibition; O94782; 0.23% of 390,000 active; recombinant USP1/UAF1, Ub-Rhodamine cleavage fluorescence; Potency, µM (top dose mostly 57.1 µM), without a hit: at the top dose activity change, negative = inhibition, usual class: inhibitors; also: potency is read from the fitted curve at half-maximal effect; nearly all actives have a fitted effect of over 60% in size
#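 1 nM enzyme complex + cpd, 15 min RT; start with Ub-Rho 150nM final; kinetic fluorescence ex 480/em 540, 6 reads q60 s. Buffer 50mM HEPES pH 7.8, 0.5mM EDTA, 0.1 mg/ml BSA, 1mM TCEP, 0.01% Tween-20.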
# GALK inhibitor: galactokinase (human) inhibition | Purified GALK, Kinase-Glo residual ATP luminescence | Potency, µM (doses to about 57.5 µM), for the others: at the highest dose activity change, negative = inhibition, actives largely listed as inhibitors | 0.007% of 270,000 active; also: potency is read from the fitted curve at half-maximal effect
# Target sequence (P51570 whole entry, looked up): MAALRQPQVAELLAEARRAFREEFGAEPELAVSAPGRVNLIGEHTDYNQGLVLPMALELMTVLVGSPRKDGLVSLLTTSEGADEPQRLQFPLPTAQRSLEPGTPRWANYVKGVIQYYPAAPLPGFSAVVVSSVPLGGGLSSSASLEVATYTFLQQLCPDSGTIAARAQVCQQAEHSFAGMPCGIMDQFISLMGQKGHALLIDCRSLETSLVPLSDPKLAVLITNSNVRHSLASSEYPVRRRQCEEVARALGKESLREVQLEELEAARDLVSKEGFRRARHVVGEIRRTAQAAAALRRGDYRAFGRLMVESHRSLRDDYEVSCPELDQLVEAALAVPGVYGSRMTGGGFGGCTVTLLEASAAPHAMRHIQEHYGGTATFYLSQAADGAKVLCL
#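 Galactose (100 uM) and ATP (35 uM) were turned over by 5 nM GALK for 1 h at RT. Kinase-Glo Plus then converted the remaining ATP into a luminescent signal.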
# rTrxR1 inhibitor: blocks rat thioredoxin reductase 1 | 1% of 390,000 active | recombinant rTrxR1, NADPH fluorescence consumption, selenite substrate | Potency, µM (top dose mostly 114 µM), for inactives: at the highest dose activity change, negative = inhibition, usual class: inhibitors | AID 588453 | O89049; also: potency is read from the fitted curve at half-maximal effect; nearly all actives have a fitted effect of over 65% in size
#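 Rat TrxR1 (90 nM in the dispensed reagent) was pre-reduced with 400 uM NADPH for 5 min at room temperature, then incubated with compound for 15 min. After 400 uM selenite was added, NADPH fluorescence (Ex 340/Em 450 nm) was followed for 8 min.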
# * hit, by the source's call; ? = inconclusive; / = not tested or not shown; ! = a repeat was not active; [ ] = remark or other dose. The list is not random: actives were taken first. Their share in the collection is about 1.5%. Unless noted, calls follow the shape of the dose curve; as a rule, active = well fitted curve in the direction sought with a large enough effect; inconclusive = small, poorly fitted or top-dose-only effect, or another doubt; inactive = no such curve, though single readings can be large; an effect the other way counts as inactive or inconclusive. % is scaled to controls: 0 for no effect and ±100 for the full control effect.
SMILES,Coupling enz,TrxR1 substrate,USP1-UAF1 inh,GALK inhibitor,rTrxR1 inhibitor
O=[N+]([O-])c1ccc(/C=N/N=C/c2ccc([N+](=O)[O-])o2)o1,-20.3,3.7%[57.1 µM],-9.1%,-0.2%,2.51µM*
N#CC1(C#N)OC12CCS(=O)(=O)c1ccccc12 (stereo not given),/,0.7%,-10.4%,/,50.1µM*
COC(=O)/C=C/c1cccc(N(Cc2ccc(-c3ccc(N(C)C)cc3)cc2)C(=O)C2CCCCC2)c1,-2.0,/,/,/,/
COc1ccc2nc(NC(=O)c3nc(S(=O)(=O)Cc4ccccc4)ncc3Cl)sc2c1,/,-4.0%,-20.9%,/,-6.9%
CN(C)c1nc(=NCc2ccco2)ss1,-55.9*,11.5%[57.1 µM],-26.2%,2.7%,6.9%[2.29 µM]
CC(=O)c1coc2c1cc(O)c1ccccc12,-33.4*,5.1%,-14.1%,4.8%,9.2%
CC1CC(C)CN(c2oc(-c3ccc(OCc4ccccc4Cl)cc3)nc2C#N)C1 (stereo not given),/,12.6%[0.0914 µM],/,/,-1.0%
CCOC(=O)c1cc2c(=Cc3ccc(N(C)C)cc3)c3ccccc3n2[n+]1C,/,9.0%[11.4 µM],15.8µM*,/,23.1%[11.4 µM]
Cc1ccc(S(=O)(=O)N2CCN(c3nc(-c4cccs4)nc4c3ncn4COC(=O)C(C)(C)C)CC2)cc1,/,-4.1%,/,/,-25.7%
C=C1C=C(C)n2ncc(C(=O)N(CCc3ccccc3)Cc3ccccc3)c2N1,/,12.3%,/,/,13.4%
O=C(Nc1nc2ccc(F)cc2s1)c1nc(S(=O)(=O)Cc2ccccc2)ncc1Cl,/,1.4%,-19.7%,/,3.55µM*
CNc1ccc(/C=C/c2ccccc2)cc1,/,9.0%,/,/,-8.8%
COc1ccc(C)cc1S(=O)(=O)NCC(c1cccs1)S(=O)(=O)c1ccc(C)cc1 (stereo not given),/,-2.0%[57.1 µM],-12.2%,/,10.2%[57.1 µM]
CCOc1ccc(C(=O)CC(C(=O)O)N2CCN(Cc3ccccc3)CC2)cc1 (stereo not given),/,-9.1%,-1.8%,/,15.8µM*
Cc1ccc(-c2csc3ncn(-n4c(C)ccc4C)c(=O)c23)o1,-3.6,-1.5%,-1.5%,-2.2%,31.6µM*
c1ccc(-c2nc(SCC3CCCCO3)n[nH]2)cc1 (stereo not given),/,2.5%,/,/,10.2%
CC(C)=CCC1=C(O)c2ccccc2C(=O)C1=O,-60.9*,/,/,/,/
COc1ccccc1NC(=O)/C=C\c1ccco1,-0.5,-3.5%,-14.0%,4.0%,3.55µM*
O=[N+]([O-])c1ccccc1-c1ccc(C(=S)N2CCCC2)o1,-42.5*,-8.9%,?,5.9%,-32.0%
COc1ccc(OC)c(S(=O)(=O)NCC(c2cccs2)S(=O)(=O)c2ccc(F)cc2)c1 (stereo not given),/,2.1%[57.1 µM],-12.4%,/,3.16µM*
Cc1c(Cl)cnc(NC(=O)COC(=O)c2ccc([N+](=O)[O-])s2)c1Cl,-11.5,1.0%,17.8µM*,-4.9%,?
Oc1ccc2ccccc2c1/C=N/n1cnnc1,1.8,-1.0%,-20.5%,-1.4%,0.4%
CCOC(CN=c1nc(N(C)C)ss1)OCC,/,8.2%[11.4 µM],-17.8%,/,4.7%[11.4 µM]
CC(C)=CC(=O)OCC(=O)Nc1nc(C)c(Cl)cc1Cl,0.7,10.0%,-0.8%,2.2%,28.5%
COC(=O)c1cccc(-c2ccc(C(c3c(C)[nH][nH]c3=O)c3c(C)[nH][nH]c3=O)o2)c1,-45.5*,-1.3%[57.1 µM],?,0.9%,4.7%[57.1 µM]
SMILES,Coupling enz,TrxR1 substrate,USP1-UAF1 inh,GALK inhibitor,rTrxR1 inhibitor
COc1cc(/C=C/C(=O)c2ccccc2O)cc(OC)c1OC,0.7,-9.7%,9.6%,-5.4%,50.1µM*
O=S(=O)(c1ccc(NC(=S)N/N=C/c2ccc(O)c(O)c2)cc1)N1CCOCC1,-2.7,-14.7%,-7.5%,0.1%,-15.3%
CN1CCc2cc3c(c4c2[C@H]1[C@H](O)c1ccccc1-4)OCO3,-32.3*,5.0%,?,/,-15.0%
O=C(/C=C/c1ccc(N2CCC(c3ccccc3)=N2)cc1)c1ccccc1,-2.0,-8.1%,174.2%,0.0%,?
O=C(C[n+]1cccc2cc(Cl)ccc21)c1ccc(Br)cc1,/,4.2%,/,/,27.0%
CCc1ccc(C(C)NC(=O)c2cc(C)oc2C)cc1 (stereo not given),-0.1,-2.8%,-5.3%,0.6%,20µM*
CN(CC(=O)O)c1ccc(/C=C/c2ccnc3ccccc23)cc1,/,-3.0%,/,/,-0.6%
CCCCC(CC)CN=C(N)NC(N)=NCCCCCCN=C(N)NC(N)=NCC(CC)CCCC (stereo not given),-0.9,-10.1%,31.6µM*,/,?
CN1CCN(C(c2ccc(Br)cc2)c2cc(Cl)c3cccnc3c2O)CC1 (stereo not given),-3.1,3.5%,?,13.9%,8.91µM*
COc1cc(C)c(Cl)cc1S(=O)(=O)NCc1ccco1,-0.6,-2.1%,-5.3%,6.5%,-11.8%[57.1 µM]
Cc1ccc2oc(-c3ccc(C)c(NC(=O)/C=C/c4ccco4)c3)nc2c1,/,2.6%,-19.2%,/,31.6µM*
COc1cc(NC(=S)Nc2ccc(S(=O)(=O)N3CCOCC3)cc2)cc(OC)c1OC,1.1,9.7%,5.6%,-1.6%,14.1µM*
CCOc1ccc(CCNC(=O)/C=C/c2ccco2)cc1OCC,/,4.6%,-9.6%,-5.8%,20µM*
Cc1cc(C)nc(S/C=C/C(=O)c2ccccc2F)n1,0.4,10.8%[57.1 µM],-6.3%,-0.1%,2µM*
CC1(C)CC(=O)C(C(C2=C(O)CC(C)(C)CC2=O)c2ccc(Br)s2)C(=O)C1 (stereo not given),11.8,-15.8%,-9.1%,0.6%,3.98µM*
CC(=C/C(=O)O)/C=C/c1ccco1,-1.6,-12.3%,0.0%,/,28.2µM*
Cc1ccc2cc(CN(Cc3nnnn3Cc3ccco3)CC3CCCO3)c(=O)[nH]c2c1C (stereo not given),-1.7,-6.0%,-4.5%,2.5%,25.1µM*
Cc1ccc(Nc2nc(NCc3ccco3)nc3nccnc23)cc1,/,2.0%,/,/,15.1%
Oc1ccc2ccccc2c1SSc1c(O)ccc2ccccc12,/,-6.1%[57.1 µM],/,/,?
Cc1ccc(S(=O)(=O)ON=C2CCN(S(=O)(=O)c3ccccc3)CC2)cc1,0.1,-11.6%,-5.6%,0.5%,-16.2%
CCCNC(=O)Cn1c(SCc2ccccc2C)nc2ccncc21,/,-1.3%,/,/,3.5%
CC(C)[N+]1(C)[C@@H]2CC[C@H]1CC(OC(=O)[C@@H](CO)c1ccccc1)C2 (stereo not given in full),1.3,/,/,/,/
O=C(/C=C/c1ccccc1)N1CCOCC1,-1.1,4.5%,-17.0%,1.3%,29.1%
COc1ccc2c(c1)SCCC2=O,2.3,7.1%,-9.8%,0.8%,-4.4%
N#C/C(=C\c1ccc(F)c(Br)c1)C(=O)NC1CC1,/,-1.7%,-25.2%,-2.8%,-5.4%
